According to PubChem BioAssay (Tox21):
“And” between values parts separate entries of the source, which are not always exact repeats. Equal values may be shown once. Inconclusive results are not listed. The source holds several records for some structures; these can differ, active in one and inactive in another. The source made the active and inactive calls. Calls follow the shape of the dose curve; as a rule, active = well fitted cell-killing curve with a large enough effect in the repeat runs; inconclusive = weak or mixed curves, or effect the other way; inactive = no such curve, though single readings can be large or run the other way.

Assay: qHTS assay to identify small molecule agonists of the vitamin D receptor (VDR) signaling pathway - cell viability counter screen (AID 743224); also: nearly all actives have a fitted effect of over 50% in size
Settings: VDR-bla HEK293T viability, CellTiter-Glo luminescence, 16 h; series mostly up to 62.6 µM
From the text: U.S. Tox21 Program National Center for Advancing Translational Sciences [NCATS] NIH Chemical Genomics Center [NCGC] U.S. Environmental Protection Agency [EPA] National Institutes of Environmental Health Sciences [NIEHS] National Toxicology Program [NTP] U.S. Food and Drug Administration [FDA] Tox21 Assay Overview: The vitamin D receptor (VDR), a member of nuclear hormone receptor superfamily, plays a critical role in calcium homeostasis and bone metabolism. It is also involved in cell differentiation and growth, and thrombogenicity. […] The cytotoxicity of the Tox21 compound library against the VDR-bla cell line was tested in parallel by measuring the cell viability using CellTiter-Glo assay (Promega, Madison, WI) in the same wells.
Tox21 Assay Protocol Summary: VDR-bla cells were dispensed at 2,000 cells/6 uL/well into black wall/clear-bottom 1536-well plates using a Multidrop Combi (Thermo Fisher Scientific, Waltham, MA) dispenser. After the assay plates were incubated at a 37C and 5% CO2 for 4 h, 23 nL of compounds dissolved in DMSO, positive controls or DMSO only was transferred to the assay plate by a Pintool station (Kalypsys, San Diego, CA). The plates were incubated at 37C and 5% CO2 for 16 h. After 1 uL of LiveBLAzerTM B/G FRET substrate was added using a Bioraptr Flying Reagent Dispenser (FRD) workstation (Beckman Coulter, Indianapolis, IN, USA), the plates were incubated at room temperature for 2 h, and fluorescence intensity was measured by an Envision plate reader (PerkinElmer, Shelton, CT). For cell viability readout that measures cytotoxicity, 3 ul/well of CellTiter-Glo reagent was added into the assay plates using a FRD. After 30 min incubation at room temperature, the luminescence intensity in the plates was measured using a ViewLux (PerkinElmer) plate reader.
Potency is read from the fitted curve at half-maximal effect.

Compound | Potency
C[C@]12CC[C@H]3[C@@H](CCC4=CC(=O)CC[C@@]43C)[C@@H]1CC[C@@H]2O | inactive
CCCCCCCCCCCCCC[P+](CCCCCC)(CCCCCC)CCCCCC (tested in a mixture with another compound) | 3.09 µM (active)
CCCCN(CCCC)C(=S)[S-].CCCCN(CCCC)C(=S)[S-].[Zn+2] | 5.49 µM (active)
CCCOCC(=Nc1ccc(Cl)cc1C(F)(F)F)n1ccnc1 | 7.76 µM (active)
CC(C)OS(C)(=O)=O | inactive
CC1CCC(C(C)C)C(OC(=O)c2ccccc2N)C1 (stereo not given) | 34.2 µM (active)
Cn1cc(C2=C(c3cn(C4CCN(Cc5ccccn5)CC4)c4ccccc34)C(=O)NC2=O)c2ccccc21 | inactive
Clc1ccc(C(c2ccc(Cl)cc2)C(Cl)(Cl)Cl)cc1 | 55.3 µM (active) and 43.6 µM (active) and inactive
O=C(O)C1C2CCC(O2)C1C(=O)O (stereo not given) | inactive
Clc1ccc(CSC(Cn2ccnc2)c2ccc(Cl)cc2Cl)cc1 (stereo not given) | 29.8 µM (active)
COc1cccc2c1C(=O)c1c(O)c3c(c(O)c1C2=O)C[C@@](O)(C(=O)CO)CC3OC1CC(N2CCOC(OC)C2)C(O)C(C)O1 (stereo not given in full) | inactive
CCCCCCCCCCCCBr | inactive
Nc1ccccc1C(=O)OC/C=C/c1ccccc1 | 49.1 µM (active)
CC(C)CC(C)Nc1ccc(Nc2ccccc2)cc1 (stereo not given) | 38.3 µM (active)
O=c1oc2ccccc2c(O)c1Cc1c(O)c2ccccc2oc1=O | inactive
CCOc1cc(C(C)(C)C)ccc1C1COC(c2c(F)cccc2F)=N1 (stereo not given) | 23.6 µM (active)
N#CCCSCCC#N | inactive
C1CCC2CCCCC2C1 (stereo not given) | inactive
N#CSCSC#N | 15.8 µM (active) and 17.2 µM (active)
Nc1ccccc1C(=O)Oc1ccc2ccccc2c1 | inactive

Compound | Potency
Cc1ccc(OP(=O)(Oc2ccccc2)Oc2ccccc2)cc1 | inactive
CC(=O)c1cc(C(C)(C)C)cc2c1CCC2(C)C | 49 µM (active)
COP(=S)(OC)Oc1cc(Cl)c(Br)cc1Cl | inactive
CCCCCCCCCCCCCN1CC(C)OC(C)C1 (stereo not given) | inactive
Clc1ccc(C(Cl)(Cl)Cl)c(Cl)c1 | inactive
C[C@@H]1O[C@@H](O[C@@H]2C=C3CC[C@@H]4[C@H](CC[C@]5(C)[C@@H](c6ccc(=O)oc6)CC[C@]45O)[C@@]3(C)CC2)[C@H](O)[C@H](O)[C@H]1O | 0.0133 µM (active)
CCCCCCCCCCCCCCCC[N+](C)(C)C | 21.1 µM (active) and 24.5 µM (active)
[Hg+2].[I-].[I-] | 1.55 µM (active)
Clc1ccc(C(c2ccccc2Cl)C(Cl)(Cl)Cl)cc1 (stereo not given) | 43.9 µM (active)
Nc1ccc(Sc2ccc(N)cc2)cc1 | inactive
S=C(SSC(=S)N1CCCCC1)N1CCCCC1 | 0.168 µM (active)
[CH3][Hg][Cl] | 38.8 µM (active)
BrC(Br)Br | inactive
CC1(c2ccc(Oc3ccccc3)cc2)OC(=O)N(Nc2ccccc2)C1=O (stereo not given) | 17.5 µM (active)
c1ccc2cc3c(cc2c1)-c1cccc2cccc-3c12 | inactive
O=[N+]([O-])O.O=[N+]([O-])O.[Cd] | 1.74 µM (active)
Oc1cc(Cl)c(Cl)c(Cl)c1 | 36.9 µM (active)
c1ccc(Nc2ccc3ccccc3c2)cc1 | inactive
N#CCCC(Br)(C#N)CBr (stereo not given) | 43.6 µM (active)
C[C@@H]1O[C@@H](O[C@H]2C[C@@H](O)[C@]3(CO)[C@H]4[C@H](O)C[C@]5(C)[C@@H](C6=CC(=O)OC6)CC[C@]5(O)[C@@H]4CC[C@]3(O)C2)[C@H](O)[C@H](O)[C@H]1O | 16.5 nM (active) and 75 nM (active)
